Experimental findings from PubChem BioAssay are described below.

The source made the active and inactive calls.

Assay [1] deals with PRMT1 (protein arginine N-methyltransferase 1). The experiment in a line: PRMT1 binders on small-molecule microarrays, primary screen, biochemical, small-molecule microarray, 635 nm fluorescence (AID 1088).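 Also: binding of Prmt1 protein to compounds spotted on small-molecule microarray slides.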 Conditions: small-molecule microarray binding, higher = more signal.
The nature of assay [2]: yeast growth modulation, basal conditions, primary screen, YJM789 clinical isolate, OD600, 24 h (AID 1089).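 Also: growth of clinical yeast isolate S. cerevisiae YJM 789 seeded 1000 cells per well; test concentration not given here.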 Conditions: S. cerevisiae YJM789 growth, higher = more signal, called active from +8 up or from −8 down.
Assay [3] is described as follows: fission yeast growth modulation, primary screen, strain 972, OD600, 24 h, no modulator (AID 1090).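 Also: basal condition with compound alone and no growth modifier present; test concentration not given here.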 The conditions noted are these: S. pombe 972 growth, higher = more signal, called active from +8 up or from −8 down.
Assay [4] can be described thus: S. cerevisiae growth modulation with rapamycin, primary screen, strain BY4716, OD600, 96 h (AID 1091). Also: test concentration not given here. Conditions: higher = more signal, called active from +8 up or from −8 down.
The target in assay [5] is Torsin-1A-interacting protein 2 (Homo sapiens) (UniProt Q8NFQ8). Description: LULL1 binders on small-molecule microarray, primary screen, cell lysate, human LULL1 lysate, 635/667 nm fluorescence (AID 1092).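 Also: probe is lysate of COS7 cells overexpressing human LULL1; score merges per-feature 667 nm fluorescence with signal-to-noise.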 Conditions: hLULL1 lysate binding, 635 nm fluorescence, higher = more signal.
Chain of Torsin-1A-interacting protein 2 (Homo sapiens) (Q8NFQ8 whole entry, looked up): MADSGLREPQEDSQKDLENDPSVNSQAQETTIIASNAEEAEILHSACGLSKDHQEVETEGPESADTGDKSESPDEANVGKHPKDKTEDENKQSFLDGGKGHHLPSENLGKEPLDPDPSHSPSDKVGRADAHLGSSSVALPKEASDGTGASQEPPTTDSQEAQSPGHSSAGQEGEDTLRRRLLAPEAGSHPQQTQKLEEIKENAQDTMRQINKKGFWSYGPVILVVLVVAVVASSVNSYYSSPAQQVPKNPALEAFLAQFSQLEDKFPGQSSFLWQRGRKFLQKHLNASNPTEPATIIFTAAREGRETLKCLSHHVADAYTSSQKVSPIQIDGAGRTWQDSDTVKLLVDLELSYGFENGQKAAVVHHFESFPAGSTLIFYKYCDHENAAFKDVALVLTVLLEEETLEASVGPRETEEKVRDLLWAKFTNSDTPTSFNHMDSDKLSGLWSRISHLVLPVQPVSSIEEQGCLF
A short description of assay [6]: E. coli growth modulation, two-sided OD650, primary screen, E. coli filamentation project, strain DRC41, 24 h (AID 1093).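 Also: MC1000 strain lacking acrAB efflux and sulA so SOS filamentation is blocked; test concentration not given here.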 The conditions noted are these: OD650, 24 h, higher = more signal, called active from +8 up or from −8 down.
The nature of assay [7]: small-molecule microarray binders of probe aLefty2, primary screen, biochemical, biotinylated probe, 635/667 nm fluorescence (AID 1094).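 Also: score merges spot fluorescence near 667 nm with spot signal-to-noise ratio.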 The conditions noted are these: higher = more signal.
Assay [8] deals with Noggin (protein binding on small-molecule microarray). Description: Noggin binders on small-molecule microarray, primary screen, biochemical, 635/667 nm fluorescence (AID 1095).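 Also: score merges 667 nm feature fluorescence with signal to noise over triplicate slides.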 Conditions: 635 nm fluorescence, higher = more signal.
For assay [9], the target named is Neurogenic locus notch homolog protein 3 (Homo sapiens) (UniProt Q9UM47). The experiment in a line: NOTCH3 binders on small-molecule microarray, primary screen, biochemical, 635/667 nm fluorescence (AID 1096). The conditions noted are these: NOTCH3 binding, 635 nm fluorescence, higher = more signal.
Chain of Neurogenic locus notch homolog protein 3 (Homo sapiens) (Q9UM47 whole entry, looked up): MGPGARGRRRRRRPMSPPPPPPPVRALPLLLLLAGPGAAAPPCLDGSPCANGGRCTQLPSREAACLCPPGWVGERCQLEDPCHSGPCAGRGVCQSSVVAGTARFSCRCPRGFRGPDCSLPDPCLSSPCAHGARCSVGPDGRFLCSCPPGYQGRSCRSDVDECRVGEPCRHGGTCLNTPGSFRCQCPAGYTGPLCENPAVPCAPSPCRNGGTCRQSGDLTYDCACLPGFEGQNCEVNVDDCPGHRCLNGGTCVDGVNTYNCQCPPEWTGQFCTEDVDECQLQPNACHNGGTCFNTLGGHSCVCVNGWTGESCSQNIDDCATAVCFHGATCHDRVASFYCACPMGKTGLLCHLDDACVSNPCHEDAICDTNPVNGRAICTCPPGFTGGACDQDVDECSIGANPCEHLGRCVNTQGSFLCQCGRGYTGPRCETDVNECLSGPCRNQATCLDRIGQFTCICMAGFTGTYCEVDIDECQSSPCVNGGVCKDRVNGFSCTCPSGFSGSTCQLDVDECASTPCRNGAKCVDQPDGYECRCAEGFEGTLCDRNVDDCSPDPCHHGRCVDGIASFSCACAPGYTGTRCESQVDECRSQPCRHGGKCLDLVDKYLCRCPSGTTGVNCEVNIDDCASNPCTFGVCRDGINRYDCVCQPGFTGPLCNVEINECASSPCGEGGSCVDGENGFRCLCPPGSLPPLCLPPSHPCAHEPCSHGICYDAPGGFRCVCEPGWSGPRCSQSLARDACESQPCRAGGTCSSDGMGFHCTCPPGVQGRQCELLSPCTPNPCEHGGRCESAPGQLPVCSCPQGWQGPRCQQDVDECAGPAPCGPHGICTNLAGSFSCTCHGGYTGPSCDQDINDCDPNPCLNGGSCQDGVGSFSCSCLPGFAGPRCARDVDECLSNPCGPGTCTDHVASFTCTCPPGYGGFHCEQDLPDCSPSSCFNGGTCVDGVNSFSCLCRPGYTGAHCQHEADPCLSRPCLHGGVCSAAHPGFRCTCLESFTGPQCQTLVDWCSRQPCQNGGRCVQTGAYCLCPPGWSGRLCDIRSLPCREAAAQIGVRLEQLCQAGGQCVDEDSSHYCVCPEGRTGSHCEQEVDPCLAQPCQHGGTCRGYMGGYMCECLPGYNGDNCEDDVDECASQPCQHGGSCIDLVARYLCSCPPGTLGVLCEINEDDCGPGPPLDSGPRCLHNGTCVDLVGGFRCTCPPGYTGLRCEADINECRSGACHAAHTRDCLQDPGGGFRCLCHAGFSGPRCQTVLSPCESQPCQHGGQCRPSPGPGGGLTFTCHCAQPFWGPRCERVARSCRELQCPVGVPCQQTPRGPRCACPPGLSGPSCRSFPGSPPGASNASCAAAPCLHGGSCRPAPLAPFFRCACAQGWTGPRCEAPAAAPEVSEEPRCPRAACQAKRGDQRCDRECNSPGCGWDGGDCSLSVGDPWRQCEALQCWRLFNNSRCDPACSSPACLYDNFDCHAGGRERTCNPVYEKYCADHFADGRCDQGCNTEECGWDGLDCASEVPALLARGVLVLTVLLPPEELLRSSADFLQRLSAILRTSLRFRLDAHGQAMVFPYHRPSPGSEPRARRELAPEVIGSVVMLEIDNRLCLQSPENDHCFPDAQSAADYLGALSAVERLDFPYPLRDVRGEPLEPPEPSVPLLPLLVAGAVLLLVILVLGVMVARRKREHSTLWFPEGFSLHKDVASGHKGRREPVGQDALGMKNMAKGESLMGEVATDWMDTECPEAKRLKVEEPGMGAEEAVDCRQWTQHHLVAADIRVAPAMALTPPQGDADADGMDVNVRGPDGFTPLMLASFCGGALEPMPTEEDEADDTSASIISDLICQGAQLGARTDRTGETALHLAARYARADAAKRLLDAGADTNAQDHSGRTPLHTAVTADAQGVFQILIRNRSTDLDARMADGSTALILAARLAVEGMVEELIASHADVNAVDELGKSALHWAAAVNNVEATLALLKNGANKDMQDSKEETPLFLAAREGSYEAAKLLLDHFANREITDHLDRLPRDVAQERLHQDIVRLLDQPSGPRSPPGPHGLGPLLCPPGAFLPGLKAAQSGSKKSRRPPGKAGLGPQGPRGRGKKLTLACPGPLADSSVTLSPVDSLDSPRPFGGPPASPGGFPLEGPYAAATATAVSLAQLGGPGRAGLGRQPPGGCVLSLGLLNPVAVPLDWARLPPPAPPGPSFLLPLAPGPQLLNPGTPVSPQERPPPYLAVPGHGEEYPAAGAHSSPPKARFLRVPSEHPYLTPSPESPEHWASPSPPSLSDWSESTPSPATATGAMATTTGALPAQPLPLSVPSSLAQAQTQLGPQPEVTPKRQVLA
The nature of assay [10]: small-molecule microarray binders of probe aEGFR, primary screen, biochemical, biotinylated probe, 635/667 nm fluorescence (AID 1097).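 Also: probe is a biotinylated anti-EGFR antibody binding compounds printed on slides; score combines fluorescence near 667 nm and signal to noise of each spot.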 Conditions: higher = more signal.
Assay [11] concerns Plasmodium falciparum Sir2 (PF13_0152, Sir2A). Description: pfSir2 binders on small-molecule microarrays, primary screen, biochemical, small-molecule microarray, 635 nm fluorescence (AID 1098).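 Also: score merges spot fluorescence intensity with its signal-to-noise ratio.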 Conditions: small-molecule microarray binding, fluorescence 635 nm; higher = more signal.
Assay [12] is described as follows: small-molecule microarray binders of probe aDKK1, primary screen, biochemical, biotinylated probe, 635/667 nm fluorescence (AID 1099).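 Also: score merges 667nm spot fluorescence with signal to noise across triplicate slides; reference of the scale not given here.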 The conditions noted are these: higher = more signal.
Assay [13] in a line: small-molecule microarray binders of probe aCHRDL2, primary screen, biochemical, biotinylated probe, 635/667 nm fluorescence (AID 1100). Conditions: higher = more signal.
A short description of assay [14]: splicing luciferase reporter signal modulators, primary screen, spliceosome inhibition project, cell-based, HEK293, splice +/- reporter (AID 1101).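 Also: HEK293 cells carrying a splicing-competent luciferase reporter gene; test concentration not given here.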 The conditions noted are these: luminescence, 24 h, higher = more signal, called active from +8 up or from −8 down. A general note: Reporter assays use an easily measured gene product as a stand-in for the process of interest.

Assay [15] concerns the target Fibroblast growth factor 10 (Homo sapiens) (UniProt O15520). Description: FGF10 binders on small-molecule microarrays, primary screen, biochemical, small-molecule microarray, 635 nm fluorescence (AID 1102). Conditions: FGF10 binding, fluorescence 635 nm, higher = more signal.
Assay [16] has as its system glycogen synthase kinase-3 (GSK3A per assay name; protocol says GSK3B). Description: GSK3 binders on small-molecule microarrays, primary screen, biochemical, small-molecule microarray, 635 nm fluorescence, GSK3A (AID 1103). Also: the record names both GSK3A and GSK3B. The conditions noted are these: small-molecule microarray binding, fluorescence 635 nm; higher = more signal.
Assay [17] concerns the target Epidermal growth factor receptor (Homo sapiens) (UniProt P00533). Description: EGFR binders on small-molecule microarrays, primary screen, biochemical, small-molecule microarray, 635 nm fluorescence (AID 1104).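 Also: score merges 667 nm emission intensity with spot signal to noise over triplicate slides.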 Conditions: EGFR binding, higher = more signal.
Assay [18] deals with Follistatin-related protein 3 (Homo sapiens) (UniProt O95633). The experiment in a line: FSTL3 binders on small-molecule microarrays, primary screen, biochemical, small-molecule microarray, 635 nm fluorescence (AID 1105).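 Also: score merges emission near 667 nm and signal to noise per printed spot across three slides.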 The conditions noted are these: FSTL3 binding, higher = more signal.
Chain of Follistatin-related protein 3 (Homo sapiens) (O95633 whole entry, looked up): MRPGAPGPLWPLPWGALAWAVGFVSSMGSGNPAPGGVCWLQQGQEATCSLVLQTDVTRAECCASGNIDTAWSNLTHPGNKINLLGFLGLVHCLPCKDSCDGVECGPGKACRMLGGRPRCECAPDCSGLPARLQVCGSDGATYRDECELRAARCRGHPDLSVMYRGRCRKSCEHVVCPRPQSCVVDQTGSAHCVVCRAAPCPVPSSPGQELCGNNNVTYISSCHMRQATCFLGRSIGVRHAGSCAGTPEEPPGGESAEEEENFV
Assay [19] concerns the target Dickkopf-related protein 1 (Homo sapiens) (UniProt O94907). The experiment in a line: DKK1 binders on small-molecule microarrays, primary screen, biochemical, small-molecule microarray, 635 nm fluorescence scan (AID 1106).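 Also: score merges emission near 667 nm with signal to noise over three replicate slides.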 The conditions noted are these: DKK1 binding, higher = more signal.
For assay [20], the system named is Inhibin beta A chain (activin A). Description: INHBA (activin A) binders on microarrays, primary screen, biochemical, small-molecule microarray, 635 nm fluorescence scan (AID 1107).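 Also: mouse activin A protein probed at 4.33 µg/mL on printed slides; score merges bound-protein fluorescence near 667 nm with spot signal-to-noise.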 The conditions noted are these: small-molecule microarray binding, higher = more signal.

Chain of Dickkopf-related protein 1 (Homo sapiens) (O94907 whole entry, looked up): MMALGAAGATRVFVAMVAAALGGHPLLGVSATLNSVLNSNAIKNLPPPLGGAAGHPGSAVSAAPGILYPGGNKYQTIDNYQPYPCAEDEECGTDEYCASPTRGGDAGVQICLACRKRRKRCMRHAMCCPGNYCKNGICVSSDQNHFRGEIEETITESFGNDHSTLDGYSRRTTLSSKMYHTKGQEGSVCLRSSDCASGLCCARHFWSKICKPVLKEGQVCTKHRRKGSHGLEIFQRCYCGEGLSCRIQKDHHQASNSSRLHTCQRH
Chain of Epidermal growth factor receptor (Homo sapiens) (P00533 whole entry, looked up): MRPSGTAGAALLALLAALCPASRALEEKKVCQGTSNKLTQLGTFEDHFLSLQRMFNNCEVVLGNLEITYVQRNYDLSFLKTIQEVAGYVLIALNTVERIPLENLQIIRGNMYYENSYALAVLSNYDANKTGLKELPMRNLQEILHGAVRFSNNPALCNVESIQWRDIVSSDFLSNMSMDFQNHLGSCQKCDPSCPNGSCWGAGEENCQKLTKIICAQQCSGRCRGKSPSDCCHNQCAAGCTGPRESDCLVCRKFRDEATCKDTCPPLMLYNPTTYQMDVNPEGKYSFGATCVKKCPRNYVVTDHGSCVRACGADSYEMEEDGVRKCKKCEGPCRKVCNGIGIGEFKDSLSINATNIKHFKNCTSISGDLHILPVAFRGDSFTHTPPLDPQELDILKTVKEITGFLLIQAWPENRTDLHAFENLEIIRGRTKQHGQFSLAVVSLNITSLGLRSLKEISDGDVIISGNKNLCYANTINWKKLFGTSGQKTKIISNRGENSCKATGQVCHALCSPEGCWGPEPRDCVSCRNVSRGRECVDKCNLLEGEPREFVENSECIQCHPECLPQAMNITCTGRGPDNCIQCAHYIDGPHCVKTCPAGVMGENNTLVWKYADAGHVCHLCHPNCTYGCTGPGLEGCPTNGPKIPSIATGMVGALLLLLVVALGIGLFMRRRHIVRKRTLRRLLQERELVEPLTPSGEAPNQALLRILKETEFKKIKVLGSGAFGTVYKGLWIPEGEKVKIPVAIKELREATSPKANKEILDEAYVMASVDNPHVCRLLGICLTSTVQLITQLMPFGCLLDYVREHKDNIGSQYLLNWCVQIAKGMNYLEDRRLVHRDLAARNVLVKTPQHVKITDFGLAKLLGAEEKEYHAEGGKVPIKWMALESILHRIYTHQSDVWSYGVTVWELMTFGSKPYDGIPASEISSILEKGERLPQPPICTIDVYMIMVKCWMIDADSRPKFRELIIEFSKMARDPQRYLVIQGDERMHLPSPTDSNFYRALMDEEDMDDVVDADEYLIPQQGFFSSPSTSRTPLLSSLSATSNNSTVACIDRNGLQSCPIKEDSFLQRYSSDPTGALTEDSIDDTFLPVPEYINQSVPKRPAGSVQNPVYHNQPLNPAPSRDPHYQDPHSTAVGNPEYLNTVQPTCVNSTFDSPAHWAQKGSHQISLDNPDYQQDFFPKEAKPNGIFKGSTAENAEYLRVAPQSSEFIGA
Chain of Fibroblast growth factor 10 (Homo sapiens) (O15520 whole entry, looked up): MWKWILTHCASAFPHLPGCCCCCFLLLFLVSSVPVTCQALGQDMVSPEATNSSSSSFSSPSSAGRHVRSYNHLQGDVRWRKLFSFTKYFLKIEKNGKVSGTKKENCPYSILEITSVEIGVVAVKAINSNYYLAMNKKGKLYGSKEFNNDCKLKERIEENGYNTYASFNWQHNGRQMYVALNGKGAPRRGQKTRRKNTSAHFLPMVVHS

As for `C=CC[C@@]1(C(=O)N2CCOCC2)N=C(c2ccc(OCCCO)cc2)O[C@@H]1c1ccccc1`, the composite z-score in [1] was 0.142; in assay [5], 2.71; in [7] it was 0.0634; in assay [8], -0.506; in [9] it was -1.35; in assay [10] it was -0.0728. Besides, the composite z-score in assay [11] was -0.406; in assay [12], 0.853; in assay [13], 0.845; in assay [15], 0.293; in assay [16], 0.175; in assay [17] it was -0.622. Also, the composite z-score in assay [18] was -0.72; in [19], -0.191; in assay [20] it was 0.437. The z-score is 0.509 (inactive) in assay [2]; -1.61 (inactive) in assay [3]; 0.352 (inactive) in assay [4]; 1.33 (inactive) in assay [6]; -0.462 (inactive) in [14].

As to `C=CCNC(=O)[C@H]1[C@@H]2C(=O)O[C@@H](c3ccccc3)[C@@H](c3ccccc3)N2[C@@H](c2ccccc2OCCO)[C@]12C(=O)N(C(=O)OCCOC)c1ccc(C#CCNC(N)=O)cc12`, the composite z-score in assay [1] is 1.55; in assay [5] it was 2.39; in assay [7] it was -0.108; in [8], 0.878; in [9] it was 1.15; in assay [10] it was -0.0389. The composite z-score was determined as 1.28 in assay [11]; 0.607 in [12]; 0.802 in assay [13]; 0.471 in assay [15]; 0.843 in assay [16]; 0.158 in assay [17]. In addition, the composite z-score was 0.507 in assay [18], 0.111 in assay [19] and 0.889 in assay [20]. Also, the z-score is 0.602 (inactive) in assay [2]; -0.26 (inactive) in [3]; 3.16 (inactive) in [4]; 2.35 (inactive) in assay [6]; -0.294 (inactive) in assay [14].

On to `CO[C@H]1O[C@H](CO)[C@@H](OC(=O)Nc2ccc3c(c2)OCO3)[C@H](OC(=O)Nc2ccccc2)[C@@H]1OC(=O)Nc1ccccc1`, for which the composite z-score in assay [1] was 1.55; in [5], 3.33; in [7], -0.0798; in [8], 1.02; in [9], 0.915; in assay [10], -0.144. In addition, the composite z-score in assay [11] is 0.966; in [12] it was 0.0085; in assay [13] it was 0.0249; in assay [15], 1.46; in [16], 1.16; in assay [17], -0.228. In addition, the figures for the composite z-score in assay [18], in [19] and in [20] were 0.479, -0.0463 and -0.0204, respectively. Moreover, the z-score is 0.738 (inactive) in assay [2]; 0.51 (inactive) in [3]; 4.42 (inactive) in assay [4]; -1.17 (inactive) in assay [6]; -0.788 (inactive) in assay [14].

With `C=CC[C@]1(C(=O)OC)N=C(c2ccc(OCCCO)cc2)O[C@H]1c1ccccc1CN=[N+]=[N-]`, the composite z-score in assay [1] is 0.828; in assay [5] it was 1.37; in assay [7], 0.4; in assay [8] it was -0.101; in [9], -0.823; in assay [10], -0.0828. Besides, the composite z-score in [11] is 0.212; in assay [12], 1.21; in assay [13], 1.44; in assay [15], -0.404; in assay [16] it was -0.52; in [17] it was -0.493. Further, the composite z-score in assay [18] is -0.363; in [19], -0.795; in [20], 1.31. For the same compound, the z-score in assay [2] was -0.664 (inactive); in [3] it was -2.28 (inactive); in assay [4], -0.723 (inactive); in assay [6], 1.37 (inactive); in assay [14], -1.4 (inactive).

On to `CN(C)c1ccc(C(O)C2C=CC3C(=O)NC(=O)C3N2Nc2ccc(Cl)cc2Cl)cc1` (stereo not given), for which the composite z-score in assay [1] is 0.546; in [5], 2.58; in assay [7], 0.31; in assay [8] it was -0.163; in assay [9], 0.809; in [10], -0.125. In addition, the composite z-score is 0.189 in [11]; 0.88 in assay [12]; 1.09 in assay [13]; 0.356 in [15]; 0.121 in assay [16]; -0.789 in assay [17]. The composite z-score in assay [18] is 0.554; in [19], -0.336; in assay [20], 1.43. Further, the z-score was -0.298 (inactive) in [2]; -1.06 (inactive) in assay [3]; 0.789 (inactive) in assay [4]; -0.617 (inactive) in assay [6]; 0.701 (inactive) in assay [14].
